uPA surface inh: qHTS for Inhibitors of Cell Surface uPA Generation | Potency, µM (doses to about 38.3 µM), for the others: at the highest dose activity change, negative = inhibition, hits mostly inhibitors | AID 540303, 2011 | cell surface uPA generation assay, qHTS | actives 0.31% (n = 330,000); active = well fitted inhibition curve with a large enough effect; inconclusive = small, poorly fitted or top-dose-only effect; inactive = no such curve, though single readings can be large or run the other way; tested in mouse RAW 264.7 cells; also: potency is read from the fitted curve at half-maximal effect; nearly all actives have a fitted effect of over 55% in size
HT1080-NT tox: qHTS for induction of synthetic lethality in tumor cells producing 2HG: qHTS for the HT-1080-NT fibrosarcoma cell line; AID 686970, 2013; HT-1080-NT fibrosarcoma viability, CellTiter-Glo ATP luminescence, 48 h; actives 1.6% (n = 360,000); Potency, µM (top dose mostly 46.1 µM), for the others: at the highest dose activity, negative = less viability, usual class: cytotoxic;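 also: NT is the 2HG producing partner of a matched IDH1 knockdown line; potency is read from the fitted curve at half-maximal effect; 0% = DMSO-treated cells and -100% = media-only wells without cells; nearly all actives have a fitted effect of over 55% in size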
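Compounds were tested in concentration-response format on HT-1080-NT cells for 48 hours at 37 degrees C. Cell viability came from CellTiter-Glo luminescence; curves were classified by r2, response magnitude and activity.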
TDP1 cell noCPT: qHTS for Inhibitors of human tyrosyl-DNA phosphodiesterase 1 (TDP1): qHTS in cells in absence of CPT | DT40 Tdp1-/- hTDP1 cells, no CPT, ATP luminescence, 48 h | Potency, µM (titrated, usually from 46.2 µM), inactives show at the highest dose activity change, negative = growth inhibition, actives largely listed as inhibitors | actives 15% (n = 420,000) | AID 686978, 2013; also: potency is read from the fitted curve at half-maximal effect; nearly all actives have a fitted effect of over 55% in size
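Cells were dispensed at 400 per well, compounds added by pin tool, plates incubated ≥48 hr at 37 °C, then CellTiter-Glo added for 30 min at room temperature before luminescence reading. Line: DT40 Tdp1-/- complemented with hTDP1; camptothecin omitted.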
TDP1 cell CPT: qHTS for Inhibitors of human tyrosyl-DNA phosphodiesterase 1 (TDP1): qHTS in cells in presence of CPT; chicken DT40 Tdp1-/-;hTDP1 cells + 20 nM CPT, ATP luminescence, 48 h; Potency, µM (doses to about 46.2 µM), inactives show top-dose activity change, negative = growth inhibition, actives largely listed as inhibitors; actives 12% (n = 420,000); also: potency is read from the fitted curve at half-maximal effect; nearly all actives have a fitted effect of over 55% in size
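Cell growth measured by CellTiter-Glo luminescence after a minimum 48 h, 37 C compound exposure with 20 nM CPT in Tdp1-knockout DT40 cells stably expressing hTDP1, seeded 400/well; qHTS titration format.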
HT1080 IDH1KD tx: qHTS for induction of synthetic lethality in tumor cells producing 2HG: qHTS for the HT-1080-IDH1KD cell line. HT-1080 IDH1 knockdown viability, ATP luminescence, 48 h. Potency, µM (titrated, usually from 46.1 µM), without a hit: top-dose activity, negative = toxicity, usual class: cytotoxic. actives 2% (n = 360,000). AID 686971, 2013;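 also: potency is read from the fitted curve at half-maximal effect; 0% = DMSO wells and -100% = cell-free medium wells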
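Assay cells: HT-1080 with IDH1 knockdown, 750 per well, RPMI/5% FBS. Exposure: 48 h at 37 °C following 2 h pre-incubation. Read: CellTiter-Glo luminescence; fitted concentration-response, curve class assigned.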
IL1B secr inh: qHTS for Inhibitors of Inflammasome Signaling: IL-1-beta AlphaLISA Primary Screen. THP-1 LPS/ATP IL-1B secretion, AlphaLISA, 16 h; active compounds read low. activity change, % at 57.5 µM. actives 4.7% (n = 360,000); in the data active = activity change below about -50%; inconclusive = mostly about -30% to -49%
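THP-1 cells pretreated 1 hr with compounds (up to 57.5 uM final), then stimulated with LPS (250 ng/mL final) plus ATP (1.25 mM final); secreted IL-1B measured by AlphaLISA after 16 hr, decreased signal indicating inhibition.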
The depositor's hits bear a star. In the library only some 19% were active in any assay of this set; here they are far more common. Unless noted, calls follow the shape of the dose curve; as a rule, active = well fitted curve in the direction sought with a large enough effect; inconclusive = small, poorly fitted or top-dose-only effect, or another doubt; inactive = no such curve, though single readings can be large; an effect the other way counts as inactive or inconclusive. Unless noted, % is scaled to controls: 0 for no effect and ±100 for the full control effect.

How did CCCC(=O)Nc1ccc2nc(SCc3ccc(C)cc3)sc2c1 do in these assays?
TDP1 cell noCPT: inconclusive; TDP1 cell CPT: -2%

What do the screens show for `Cn1c(-c2sc3ccccc3c2Cl)n[nH]c1=S`?
uPA surface inh: -2%; HT1080-NT tox: 8%; TDP1 cell noCPT: -1%; TDP1 cell CPT: -10%; HT1080 IDH1KD tx: 2%; IL1B secr inh: -6

How did C=C1C(O)[C@@H]2O[C@]3(CC[C@H](/C=C/C(C)[C@@H]4CC(C)=CC5(O[C@H](C[C@@](C)(O)CO)CCC5O)O4)O3)CC[C@H]2O[C@@H]1C(O)CC(C)[C@H]1OC2(CCCCO2)CCC1C (some centres not stated) do in these assays?
uPA surface inh: inconclusive; HT1080-NT tox: 1.2µM*; TDP1 cell noCPT: 3.3µM*; TDP1 cell CPT: 1.5µM*; HT1080 IDH1KD tx: 0.82µM*; IL1B secr inh: -100*

What do the screens show for `CCOC(=O)CC(=O)Nc1c(C)cc(C)cc1C`?
uPA surface inh: -8%; HT1080-NT tox: 7%; TDP1 cell noCPT: 5%; TDP1 cell CPT: -2%; HT1080 IDH1KD tx: -1%; IL1B secr inh: -16

How did CC1=C(C(=O)N2CCCCCC2)CC(CC(=O)NCCCCc2ccccc2)C(=O)N1Cc1ccccc1 (configuration not stated) do in these assays?
HT1080-NT tox: 0%; TDP1 cell noCPT: 21µM*; TDP1 cell CPT: 18µM*; HT1080 IDH1KD tx: -9%; IL1B secr inh: -22

What do the screens show for `COc1ccc(-c2nnc(SCC(=O)N3CCCc4ccccc43)o2)cc1OC`?
uPA surface inh: 6%; HT1080-NT tox: 2%; TDP1 cell noCPT: inconclusive; TDP1 cell CPT: inconclusive; HT1080 IDH1KD tx: -4%; IL1B secr inh: 1

What do the screens show for `CCCCN(CC)S(=O)(=O)c1ccc(C(=O)Nc2nnc(-c3cccs3)o2)cc1`?
uPA surface inh: -7%; HT1080-NT tox: inconclusive; TDP1 cell noCPT: 10µM*; TDP1 cell CPT: 15µM*; HT1080 IDH1KD tx: 8.2µM*; IL1B secr inh: 0

Results for Clc1ccc2ncc(-c3nnnn3-c3ccccc3)c(-c3ccccc3)c2c1 ?
uPA surface inh: -6%; HT1080-NT tox: 21µM*; TDP1 cell noCPT: inconclusive; TDP1 cell CPT: inconclusive; HT1080 IDH1KD tx: inconclusive; IL1B secr inh: 5

What do the screens show for `CC(C)(C)NC(=O)NC(=O)COC(=O)CNS(=O)(=O)/C=C/c1ccccc1`?
uPA surface inh: 7%; HT1080-NT tox: -15%; TDP1 cell noCPT: -20%; TDP1 cell CPT: 6%; HT1080 IDH1KD tx: 0%; IL1B secr inh: -4

What do the screens show for `CCCC(=O)NC(c1ccc(C)cc1)c1ccc2cccnc2c1O` (configuration not stated)?
uPA surface inh: -13%; HT1080-NT tox: inconclusive; TDP1 cell noCPT: 1.2µM*; TDP1 cell CPT: 2.3µM*; HT1080 IDH1KD tx: inconclusive; IL1B secr inh: 184

How did CN(C)S(=O)(=O)c1cccc(C(=O)N2CCN(S(=O)(=O)c3ccc4c(c3)OCCO4)CC2)c1 do in these assays?
HT1080-NT tox: -2%; TDP1 cell noCPT: 16µM*; TDP1 cell CPT: inconclusive; HT1080 IDH1KD tx: 1%; IL1B secr inh: 10

How did O=C(Nc1ccccc1C(=O)O)c1ccc(NC(=O)C2CC2)cc1 do in these assays?
uPA surface inh: 7.9µM*; HT1080-NT tox: -6%; TDP1 cell noCPT: -10%; TDP1 cell CPT: inconclusive; HT1080 IDH1KD tx: -15%; IL1B secr inh: 6

What do the screens show for `CCCCC(=O)NC(c1ccc(Cl)cc1)c1ccc2cccnc2c1O` (configuration not stated)?
uPA surface inh: -11%; HT1080-NT tox: inconclusive; TDP1 cell noCPT: 1.2µM*; TDP1 cell CPT: 1.3µM*; HT1080 IDH1KD tx: inconclusive; IL1B secr inh: 156

How did CCOC(=O)c1c(-c2ccc(C)cc2)csc1NC(=O)c1cc(=O)c2cc(C)c(C)cc2o1 do in these assays?
TDP1 cell noCPT: -13%; TDP1 cell CPT: -2%

How did CCOC(=O)C1CCN(C(=O)COC(=O)c2cccc(NS(=O)(=O)c3ccccc3)c2)CC1 do in these assays?
uPA surface inh: -4%; HT1080-NT tox: -10%; TDP1 cell noCPT: inconclusive; TDP1 cell CPT: inconclusive; HT1080 IDH1KD tx: -7%; IL1B secr inh: -7

What do the screens show for `O=C(Nc1nc2ccc(S(=O)(=O)N3CCCC3)cc2s1)c1ccccn1`?
uPA surface inh: -15%; HT1080-NT tox: 4%; TDP1 cell noCPT: 2.9µM*; TDP1 cell CPT: 6.5µM*; HT1080 IDH1KD tx: -1%; IL1B secr inh: -9

What do the screens show for `COc1n[nH]c(C(=O)Nc2nc3ccccc3s2)c1[N+](=O)[O-]`?
uPA surface inh: -5%; HT1080-NT tox: 1%; TDP1 cell noCPT: -30%; TDP1 cell CPT: -30%; HT1080 IDH1KD tx: -5%; IL1B secr inh: 0

How did COc1ccc(N(CC(=O)Nc2ccccc2OC)S(=O)(=O)c2ccc(NC(C)=O)cc2)cc1 do in these assays?
uPA surface inh: -11%; HT1080-NT tox: inconclusive; TDP1 cell noCPT: 5.2µM*; TDP1 cell CPT: 5.2µM*; HT1080 IDH1KD tx: inconclusive; IL1B secr inh: 26

What do the screens show for `O=C(Nc1ccccc1C(=O)Nc1ccc(Br)cn1)c1ccccc1Cl`?
uPA surface inh: 4%; HT1080-NT tox: 1%; TDP1 cell noCPT: inconclusive; TDP1 cell CPT: 15µM*; HT1080 IDH1KD tx: -5%; IL1B secr inh: inconclusive

Results for Cc1ccc(C(c2nnnn2C2CCCCC2)N(C)C2CCCCC2)cc1 (configuration not stated) ?
uPA surface inh: 6%; HT1080-NT tox: 4%; TDP1 cell noCPT: 23µM*; TDP1 cell CPT: 23µM*; HT1080 IDH1KD tx: 2%; IL1B secr inh: -14

What do the screens show for `Cc1cccc(NNC(=O)c2c(F)cccc2Cl)c1`?
uPA surface inh: -11%; HT1080-NT tox: 2%; TDP1 cell noCPT: -7%; TDP1 cell CPT: 0%; HT1080 IDH1KD tx: -8%; IL1B secr inh: 5

What do the screens show for `Cc1csc(NC(=O)CSc2nc3[nH]c(=O)cc(O)c3s2)n1`?
uPA surface inh: -1%; HT1080-NT tox: 5.8µM*; TDP1 cell noCPT: 15µM*; TDP1 cell CPT: 21µM*; HT1080 IDH1KD tx: 5.2µM*; IL1B secr inh: -105*

Results for N#Cc1ncc(-c2ccc3c(c2)OCCOCCOCCOCCO3)nc1C#N ?
uPA surface inh: -7%; HT1080-NT tox: 11%; TDP1 cell noCPT: 4.6µM*; TDP1 cell CPT: 5.8µM*; HT1080 IDH1KD tx: 12%; IL1B secr inh: -103*

Results for CC(=O)Nc1ccc(S(=O)(=O)Nc2cccc3cccnc23)cc1 ?
uPA surface inh: -8%; HT1080-NT tox: 5%; TDP1 cell noCPT: -20%; TDP1 cell CPT: -4%; HT1080 IDH1KD tx: -12%; IL1B secr inh: 54

What do the screens show for `COC(=O)c1cc2oc3ccccc3c2n1CC(=O)Nc1ccc(C)cc1Cl`?
TDP1 cell noCPT: -16%; TDP1 cell CPT: -19%

Results for CCOC(=O)C1(Cc2ccc(Cl)cc2)CCN(C(=O)CCc2ccncc2)CC1 ?
uPA surface inh: -3%; HT1080-NT tox: -4%; TDP1 cell noCPT: 13µM*; TDP1 cell CPT: -18%; HT1080 IDH1KD tx: -13%; IL1B secr inh: inconclusive

What do the screens show for `COc1cc2sc3ccc(-c4ccc5[nH]ccc5c4)cc3c(=O)c2cc1OC`?
uPA surface inh: 10%; HT1080-NT tox: 12%; TDP1 cell noCPT: 5.8µM*; TDP1 cell CPT: 5.8µM*; HT1080 IDH1KD tx: -10%; IL1B secr inh: -16
